# Data as given in PubChem BioAssay AID743263 (The Scripps Research Institute Molecular Screening Center, 2014).
# Among all 1,100 compounds or so, about 250 (23%) were called active. Not all results are given here. A number with no mark means an inactive call. Rule as the data show it: active = inhibition above about 25%; inactive = the rest.
# Molecular target: Tyrosyl-DNA phosphodiesterase 2 (Homo sapiens) (UniProt O95551)
# Test: human TDP2 enzyme inhibitors, retest, confirmation, biochemical, epi absorbance, recombinant enzyme (AID 743263);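 also: 0% = vehicle with enzyme and 100% = no enzyme buffer only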
# Settings: recombinant human TDP2, absorbance read-out; at 12.8 µM; active compounds read high
# Sequence of Tyrosyl-DNA phosphodiesterase 2 (Homo sapiens) (O95551 whole entry, looked up): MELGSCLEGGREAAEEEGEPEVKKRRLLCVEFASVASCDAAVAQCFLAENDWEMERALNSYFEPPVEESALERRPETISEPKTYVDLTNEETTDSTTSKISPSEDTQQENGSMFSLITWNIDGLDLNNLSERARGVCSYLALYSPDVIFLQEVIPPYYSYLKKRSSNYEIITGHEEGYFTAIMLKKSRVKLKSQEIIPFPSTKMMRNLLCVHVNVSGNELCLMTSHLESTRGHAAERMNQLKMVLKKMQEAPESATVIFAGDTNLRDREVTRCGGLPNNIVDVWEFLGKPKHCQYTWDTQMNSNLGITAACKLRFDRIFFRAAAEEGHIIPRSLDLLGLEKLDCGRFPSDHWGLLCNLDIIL
row,Structure (SMILES),inhibition
1,CCOc1ccc(C(c2c(C)[nH][nH]c2=O)c2c(C)[nH][nH]c2=O)cc1OCC,10.8%
2,COc1ccc2c(c1)c(=Cc1ccc(N(C)C)cc1)c1cc(-c3ccccc3)[n+](C)n12,9.49%
3,CC(=O)c1ccc(S(=O)(=O)N2CCC3(CC2)OCCO3)cc1,-6.04%
4,CCN(CC)CCCC(C)n1c2nc(=O)[nH]c(=O)c-2nc2cc(Cl)ccc21 (stereo not drawn),52.2% (active)
5,O=C(OCC(=O)N1CCN(c2ccccc2)CC1)c1ccc([N+](=O)[O-])s1,10.4%
6,CCOC(=O)c1ccc(NC2Nc3cc(C)nn3S2)cc1 (stereo not drawn),7.05%
7,CCSc1nnc(SCC(=O)NNC(=O)c2ccccc2F)s1,-14.1%
8,Nc1ccc2nn(-c3ccc(Cl)cc3)nc2c1,1.36%
9,COCCNC(=O)c1ccc(S(=O)(=O)c2ccc(Cl)cc2)c(NC(C)=O)c1,9.19%
10,CC1CCCC(NC(=O)c2cc(-c3ccncc3)nc3ccccc23)C1C (stereo not drawn),-1.39%
11,COc1ccc(-c2csc(Nc3ccc(O)cc3)n2)cc1,3.53%
12,CCc1ccccc1NC(=S)Nc1cc(OC)c(NC(=O)C(C)C)cc1OC,2.01%
13,CCN(CC)CCN1C(=O)C2C(C(=O)Nc3ccc(Br)cc3)C3C=CC2(O3)C1C(=O)NC1CCCCC1 (stereo not drawn),-2.2%
14,CN(C)c1ccc(N/C=C/C(=O)C(F)(F)F)cc1,-9.4%
15,O=S(=O)(Nc1ccc(O)c2ccccc12)c1ccc(OC(F)(F)F)cc1,15.5%
16,COC1=C(N2CCOCC2)C(=O)c2ccccc2C1=O,30.9% (active)
17,Oc1c(C=Nc2cccc3nsnc23)ccc2ccccc12,41.4% (active)
18,Oc1ccc(N=Cc2sc3ccccc3c2Cl)cc1,71.6% (active)
19,CC(=O)N(C1=C(Cl)C(=O)c2ccccc2C1=O)c1ccc(C(=O)O)cc1,59.3% (active)
20,COCCn1nnnc1C(c1cc2ccc(OC)cc2[nH]c1=O)N1CCc2ccccc2C1 (stereo not drawn),-0.83%

row,Structure (SMILES),inhibition
1,COc1ccc2c(c1)C(C)=CC(C)(C)N2C(=O)Nc1ccccc1,7.25%
2,O=Cc1cn(-c2ccccc2)nc1-c1ccccn1,2.54%
3,Cn1nc(N)c2ncc(C(Cl)(Cl)Cl)nc21,2.05%
4,COc1ccc(S(=O)(=O)/N=C2\C=C(NS(=O)(=O)c3ccccc3)C(=O)c3ccccc32)cc1,16.7%
5,CCOC(=O)c1ccc(Nc2cc3ccccc3c(=O)[nH]2)cc1,32.7% (active)
6,Cc1ccc(S(=O)(=O)N2CCC(C(=O)NCCC3=CCCCC3)CC2)cc1C,-3.83%
7,CN1c2ccc(C=O)c3c(C=O)ccc(c23)N(C)C1(C)C,21%
8,NC1=CC(=O)C(=O)c2cccnc21,65.8% (active)
9,CC1=NN(c2ccc(Cl)c(C(=O)O)c2)C(=O)/C1=C/c1ccc(-c2ccccc2[N+](=O)[O-])o1,-34.7%
10,CCOC(=O)N1CCC(c2cc(=O)n(-c3ccccc3)[nH]2)CC1,0.79%
11,Oc1ccc(N=Cc2c(O)ccc3ccccc23)cc1,52.7% (active)
12,Cc1cc(C)c(OCCN2CC(C)OC(C)C2)c(Br)c1 (stereo not drawn),-5.14%
13,Clc1ccc(C2=CSC3=Nc4cccc5cccc(c45)N23)cc1,55% (active)
14,O=C(NCc1ccccc1Cl)C(=O)NCC1CCCN1S(=O)(=O)c1cccs1 (stereo not drawn),-5.35%
15,Cc1ccc(C(=O)Nc2c(-c3ccccc3)[nH][nH]c2=O)cc1,12.1%
16,CC(C)Cn1c(N)c(C(=O)NCc2cccs2)c2nc3ccccc3nc21,10.2%
17,Nn1cnnc1N/N=C/c1cc([N+](=O)[O-])c(Cl)cc1Cl,-5.21%
18,O=C(NC1=CC(=O)c2ccccc2C1=O)c1ccccc1,60.1% (active)
19,CCN1C(=O)c2cccc3c(N)ccc1c23,8.24%
20,O=C(NC1CCCCC1)N1CCc2[nH]c3ccccc3c2C1,7.01%

row,Structure (SMILES),inhibition
1,Cc1nn(-c2ccccc2)c2c1C(c1ccc(F)cc1)C(C#N)=C(N)O2 (stereo not drawn),-4.61%
2,Cc1ccccc1Cn1c2ccccc2c2cnn(CC(=O)NCc3ccco3)c(=O)c21,-10.2%
3,CCCCCCCCc1c(O)nc(-n2[nH]c(C)c(CCO)c2=O)[nH]c1=O,27.3% (active)
4,Cc1ccc(OCCCCc2c(C)n[nH]c2C)cc1,2.05%
5,COc1ccccc1C1C(C#N)=C(N)Oc2c1c(-c1ccccc1)nn2-c1ccccc1 (stereo not drawn),-0.56%
6,O=C(COC(=O)Cc1c[nH]c2ccccc12)NCCc1ccccc1,4.15%
7,CCOC(=O)c1c(C)[nH]c2c1-c1ccccc1C(=O)C2=O,84.2% (active)
8,COc1cc(OC)cc(C(=O)OCC(=O)Nc2sccc2C(N)=O)c1,-2.14%
9,COCCN1C=C2C(=O)C(C)(OC(=O)C3CCCC3)C(=O)C=C2C=C1c1ccsc1 (stereo not drawn),12.3%
10,Nc1nc(O)c(CC(=O)O)s1,4.54%
11,O=c1oc2ccccc2c(CNc2ccccc2)c1[N+](=O)[O-],11.7%
12,Cc1[nH][nH]c(=O)c1C(c1ccc(-c2ccc(Cl)cc2)o1)c1c(C)[nH][nH]c1=O,20.6%
13,CCCCNC(=O)CCn1nc(-c2ccc(Cl)cc2)ccc1=O,-5.6%
14,COc1ccccc1CN1CCN(C(c2ccccc2)c2ccccc2)CC1,3.64%
15,COc1cc(NC(=O)COC(=O)c2ccc([N+](=O)[O-])s2)cc(OC)c1OC,35.1% (active)
16,Cc1ccc(Cl)cc1NC(=O)CN1CCN(S(=O)(=O)N2CCOCC2)CC1,-8.33%
17,C=CCn1c(N)c(C(=O)OCC(C)C)c2nc3ccccc3nc21,9.13%
18,O=C1Nc2ccc([N+](=O)[O-])cc2C1=Nc1cccc(CO)c1,28.1% (active)
